# Results published in article PMC7862700, “An all-to-all approach to the identification of sequence-specific readers for epigenetic DNA modifications on cytosine”.
# What was measured:
# Assay in all cases: DAPPL (digital affinity profiling via proximity ligation, sequencing); 10 mM Tris-HCl pH 7.5, 50 mM NaCl, 1 mM DTT, 4% glycerol, room temperature, 30 min; GST-TFs on glutathione beads, 16-mer random dsDNA library, 0.1% formaldehyde crosslink after washing; high values mean tight binding
# FLI1 = target: T1, FLI1 (Homo sapiens, UniProt Q01543 1-452); conditions: protein: recombinant; tags: N-terminal GST; dsDNA, one strand shown
# T1 sequence: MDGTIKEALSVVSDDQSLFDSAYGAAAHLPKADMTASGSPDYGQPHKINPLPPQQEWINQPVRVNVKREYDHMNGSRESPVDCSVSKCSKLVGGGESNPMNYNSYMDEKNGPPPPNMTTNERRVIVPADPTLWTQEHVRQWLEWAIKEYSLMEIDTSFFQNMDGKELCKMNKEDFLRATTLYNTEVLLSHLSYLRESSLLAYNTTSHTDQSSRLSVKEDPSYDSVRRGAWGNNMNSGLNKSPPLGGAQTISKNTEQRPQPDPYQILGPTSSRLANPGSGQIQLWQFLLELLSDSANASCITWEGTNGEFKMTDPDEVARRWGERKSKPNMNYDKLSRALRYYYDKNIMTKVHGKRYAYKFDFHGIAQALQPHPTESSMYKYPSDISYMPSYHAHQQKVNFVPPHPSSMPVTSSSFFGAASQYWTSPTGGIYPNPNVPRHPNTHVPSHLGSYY
# Summary of the method: (§1)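 Binding signal is given per hexamer as its read frequency for a factor divided by its frequency in the tag-only sample. GST-fused human transcription factors were expressed in yeast, captured on glutathione beads, barcoded with DNA and pooled with that sample, then incubated with 200 nmole of a 16-mer random double-stranded DNA library in Tris/NaCl/DTT/glycerol buffer for 30 min at room temperature. The pools were then washed, crosslinked, proximity-ligated, amplified by PCR and sequenced on an Illumina NextSeq500.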
# ELK1 = target: T2, ELK1 (Homo sapiens, UniProt P19419 1-428); conditions: protein: recombinant; tags: N-terminal GST; dsDNA, one strand shown
# T2 sequence: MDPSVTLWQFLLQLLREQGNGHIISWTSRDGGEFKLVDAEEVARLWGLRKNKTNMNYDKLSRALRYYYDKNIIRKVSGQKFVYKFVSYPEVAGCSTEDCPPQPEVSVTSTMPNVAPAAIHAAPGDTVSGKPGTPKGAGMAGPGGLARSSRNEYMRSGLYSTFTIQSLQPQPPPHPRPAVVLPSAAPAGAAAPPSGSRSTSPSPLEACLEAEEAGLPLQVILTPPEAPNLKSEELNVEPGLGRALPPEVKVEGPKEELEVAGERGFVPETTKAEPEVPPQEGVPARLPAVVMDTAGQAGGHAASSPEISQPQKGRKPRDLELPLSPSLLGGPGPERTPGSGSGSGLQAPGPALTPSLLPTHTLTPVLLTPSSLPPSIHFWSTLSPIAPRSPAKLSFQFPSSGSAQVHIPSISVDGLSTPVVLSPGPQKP
# Summary of the method: as §1
# GABPA = target: T3, GABPA (Homo sapiens, UniProt Q06546 1-454); conditions: protein: recombinant; tags: N-terminal GST; dsDNA, one strand shown
# T3 sequence: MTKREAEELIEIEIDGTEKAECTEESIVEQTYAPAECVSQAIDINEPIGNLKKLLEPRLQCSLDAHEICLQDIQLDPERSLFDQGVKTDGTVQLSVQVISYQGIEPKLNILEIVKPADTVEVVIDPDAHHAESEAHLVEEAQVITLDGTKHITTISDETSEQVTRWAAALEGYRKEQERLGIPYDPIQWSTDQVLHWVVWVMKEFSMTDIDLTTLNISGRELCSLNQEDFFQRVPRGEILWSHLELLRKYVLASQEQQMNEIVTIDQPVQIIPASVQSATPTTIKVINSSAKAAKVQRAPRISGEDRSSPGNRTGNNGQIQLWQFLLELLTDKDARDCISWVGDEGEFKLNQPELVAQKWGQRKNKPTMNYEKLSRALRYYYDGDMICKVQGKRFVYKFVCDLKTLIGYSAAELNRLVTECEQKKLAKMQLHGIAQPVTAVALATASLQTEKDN
# Summary of the method: as §1
# ERG = target: T4, ERG (Homo sapiens, UniProt P11308 1-479); conditions: protein: recombinant; tags: N-terminal GST; dsDNA, one strand shown
# T4 sequence: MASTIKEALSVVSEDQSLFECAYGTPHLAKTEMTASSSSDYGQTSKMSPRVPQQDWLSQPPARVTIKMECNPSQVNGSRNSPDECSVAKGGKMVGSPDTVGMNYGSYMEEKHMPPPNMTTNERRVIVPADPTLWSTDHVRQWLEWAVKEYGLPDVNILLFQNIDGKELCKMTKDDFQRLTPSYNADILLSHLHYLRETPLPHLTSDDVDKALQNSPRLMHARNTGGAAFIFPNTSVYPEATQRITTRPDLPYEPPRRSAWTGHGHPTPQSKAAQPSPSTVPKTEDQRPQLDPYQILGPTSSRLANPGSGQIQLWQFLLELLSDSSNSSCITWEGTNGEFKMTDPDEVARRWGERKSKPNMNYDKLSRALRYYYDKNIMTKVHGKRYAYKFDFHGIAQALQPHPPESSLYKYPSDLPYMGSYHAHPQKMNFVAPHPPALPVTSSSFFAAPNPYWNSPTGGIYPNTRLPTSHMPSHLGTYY
# Summary of the method: as §1
# ELF1 = ELF1 (Homo sapiens, UniProt P32519 1-619); conditions: protein: recombinant; tags: N-terminal GST; dsDNA, one strand shown
# ELF1, sequence (P32519 whole entry): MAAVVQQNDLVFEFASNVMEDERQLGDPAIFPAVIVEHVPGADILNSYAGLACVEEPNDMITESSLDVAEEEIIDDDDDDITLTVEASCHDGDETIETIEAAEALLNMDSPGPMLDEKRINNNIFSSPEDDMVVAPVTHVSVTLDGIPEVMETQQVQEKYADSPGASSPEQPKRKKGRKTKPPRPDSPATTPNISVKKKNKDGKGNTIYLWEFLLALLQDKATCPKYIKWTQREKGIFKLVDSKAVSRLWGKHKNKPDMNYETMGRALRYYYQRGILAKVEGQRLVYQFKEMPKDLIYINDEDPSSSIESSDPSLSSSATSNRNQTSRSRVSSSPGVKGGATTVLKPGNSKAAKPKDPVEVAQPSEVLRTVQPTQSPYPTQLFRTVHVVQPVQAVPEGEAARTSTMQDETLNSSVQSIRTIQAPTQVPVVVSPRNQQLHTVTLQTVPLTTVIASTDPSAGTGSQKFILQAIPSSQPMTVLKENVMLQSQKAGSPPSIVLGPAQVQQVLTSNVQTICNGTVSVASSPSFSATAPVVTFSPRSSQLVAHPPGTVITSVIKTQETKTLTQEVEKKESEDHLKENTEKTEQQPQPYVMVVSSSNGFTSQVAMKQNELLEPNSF
# Summary of the method: as §1
# EHF = target: T5, EHF (Homo sapiens, UniProt Q9NZC4 1-300); conditions: protein: recombinant; tags: N-terminal GST; dsDNA, one strand shown
# T5 sequence: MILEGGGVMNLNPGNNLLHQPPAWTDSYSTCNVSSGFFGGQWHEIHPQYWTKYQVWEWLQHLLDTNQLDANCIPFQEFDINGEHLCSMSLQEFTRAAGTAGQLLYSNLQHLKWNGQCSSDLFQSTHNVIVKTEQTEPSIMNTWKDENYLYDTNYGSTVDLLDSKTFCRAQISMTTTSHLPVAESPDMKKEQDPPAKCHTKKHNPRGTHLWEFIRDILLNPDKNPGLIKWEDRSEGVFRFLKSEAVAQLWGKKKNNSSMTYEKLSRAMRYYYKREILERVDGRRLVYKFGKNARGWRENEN
# Summary of the method: as §1
# SPI1 = SPI1 (Homo sapiens, UniProt P17947 1-270); conditions: protein: recombinant; tags: N-terminal GST; dsDNA, one strand shown
# Summary of the method: as §1
# SPIB = SPIB (Homo sapiens, UniProt Q01892 1-262); conditions: protein: recombinant; tags: N-terminal GST; dsDNA, one strand shown
# SPIB, sequence (Q01892 whole entry): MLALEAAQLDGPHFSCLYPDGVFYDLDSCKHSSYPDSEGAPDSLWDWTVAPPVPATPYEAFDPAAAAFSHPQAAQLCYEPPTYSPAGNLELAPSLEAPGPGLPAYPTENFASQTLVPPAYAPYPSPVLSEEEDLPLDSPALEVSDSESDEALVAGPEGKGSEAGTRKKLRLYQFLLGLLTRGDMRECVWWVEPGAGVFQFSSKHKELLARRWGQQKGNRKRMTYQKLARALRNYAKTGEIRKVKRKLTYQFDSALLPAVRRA
# Summary of the method: as §1
# ELK3 = target: T6, ELK3 (Homo sapiens, UniProt P41970 1-407); conditions: protein: recombinant; tags: N-terminal GST; dsDNA, one strand shown
# T6 sequence: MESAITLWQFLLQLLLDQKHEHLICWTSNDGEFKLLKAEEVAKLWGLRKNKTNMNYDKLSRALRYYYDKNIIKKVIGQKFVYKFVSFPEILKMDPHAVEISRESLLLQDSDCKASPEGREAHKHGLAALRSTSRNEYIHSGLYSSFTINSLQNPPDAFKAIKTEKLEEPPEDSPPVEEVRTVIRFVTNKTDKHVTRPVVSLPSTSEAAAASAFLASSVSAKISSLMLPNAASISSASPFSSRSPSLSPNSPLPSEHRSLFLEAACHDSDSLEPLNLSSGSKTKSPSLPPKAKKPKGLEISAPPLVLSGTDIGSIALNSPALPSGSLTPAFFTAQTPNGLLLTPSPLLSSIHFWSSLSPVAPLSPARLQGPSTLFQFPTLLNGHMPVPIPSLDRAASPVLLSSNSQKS
# Summary of the method: as §1
# FEV = target: T7, FEV (Homo sapiens, UniProt Q99581 1-238); conditions: protein: recombinant; tags: N-terminal GST; dsDNA, one strand shown
# T7 sequence: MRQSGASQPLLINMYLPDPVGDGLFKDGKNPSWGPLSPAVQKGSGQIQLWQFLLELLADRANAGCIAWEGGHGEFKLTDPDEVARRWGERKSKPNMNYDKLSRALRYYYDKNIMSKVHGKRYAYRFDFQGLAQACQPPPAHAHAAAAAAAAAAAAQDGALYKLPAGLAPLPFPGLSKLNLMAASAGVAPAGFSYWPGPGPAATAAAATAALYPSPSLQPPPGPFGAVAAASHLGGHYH
# Summary of the method: as §1
# ETV5 = ETV5 (Homo sapiens, UniProt P41161 1-510); conditions: protein: recombinant; tags: N-terminal GST; dsDNA, one strand shown
# ETV5, sequence (P41161 whole entry): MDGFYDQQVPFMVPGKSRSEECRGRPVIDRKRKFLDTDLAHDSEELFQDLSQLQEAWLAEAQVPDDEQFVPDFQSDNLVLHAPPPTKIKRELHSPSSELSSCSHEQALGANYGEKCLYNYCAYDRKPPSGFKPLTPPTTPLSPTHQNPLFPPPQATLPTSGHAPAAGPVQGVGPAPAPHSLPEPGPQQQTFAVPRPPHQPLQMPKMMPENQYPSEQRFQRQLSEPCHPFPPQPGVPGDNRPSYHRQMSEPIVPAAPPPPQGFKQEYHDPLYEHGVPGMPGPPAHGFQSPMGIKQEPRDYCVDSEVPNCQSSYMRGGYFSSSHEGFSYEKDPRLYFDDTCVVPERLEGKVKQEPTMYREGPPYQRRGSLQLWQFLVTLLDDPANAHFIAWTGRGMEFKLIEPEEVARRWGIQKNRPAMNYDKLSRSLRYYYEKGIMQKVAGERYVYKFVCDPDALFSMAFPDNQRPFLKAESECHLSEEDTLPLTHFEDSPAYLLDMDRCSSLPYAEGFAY
# Summary of the method: as §1
# HSF1 = HSF1 (Homo sapiens, UniProt Q00613 1-529); conditions: protein: recombinant; tags: N-terminal GST; chain copies: 3; dsDNA, one strand shown
# HSF1, sequence (Q00613 whole entry): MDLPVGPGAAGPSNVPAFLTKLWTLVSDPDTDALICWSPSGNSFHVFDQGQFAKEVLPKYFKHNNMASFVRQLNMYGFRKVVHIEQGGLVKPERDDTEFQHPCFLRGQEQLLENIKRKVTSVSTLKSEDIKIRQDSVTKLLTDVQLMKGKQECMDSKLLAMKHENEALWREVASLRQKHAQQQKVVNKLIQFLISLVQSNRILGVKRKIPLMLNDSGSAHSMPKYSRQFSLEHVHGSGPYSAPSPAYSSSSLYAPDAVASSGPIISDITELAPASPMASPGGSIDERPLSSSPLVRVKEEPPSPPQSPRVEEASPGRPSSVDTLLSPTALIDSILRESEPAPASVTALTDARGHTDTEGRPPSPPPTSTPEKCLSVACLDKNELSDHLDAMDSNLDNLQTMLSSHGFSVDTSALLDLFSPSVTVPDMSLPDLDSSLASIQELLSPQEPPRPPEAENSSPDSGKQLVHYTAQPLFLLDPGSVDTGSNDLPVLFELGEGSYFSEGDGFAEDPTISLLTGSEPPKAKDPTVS
# Summary of the method: as §1
# SPIC = target: T8, SPIC (Homo sapiens, UniProt Q8N5J4 1-248); conditions: protein: recombinant; tags: N-terminal GST; dsDNA, one strand shown
# T8 sequence: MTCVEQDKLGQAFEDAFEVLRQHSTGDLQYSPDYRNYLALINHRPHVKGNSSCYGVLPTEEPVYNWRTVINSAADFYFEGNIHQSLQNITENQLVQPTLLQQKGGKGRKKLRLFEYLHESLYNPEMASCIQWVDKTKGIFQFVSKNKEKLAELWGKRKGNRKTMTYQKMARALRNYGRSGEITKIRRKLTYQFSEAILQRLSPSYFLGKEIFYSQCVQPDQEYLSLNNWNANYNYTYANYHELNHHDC
# Summary of the method: as §1
# ELF4 = ELF4 (Homo sapiens, UniProt Q99607 1-663); conditions: protein: recombinant; tags: N-terminal GST; dsDNA, one strand shown
# ELF4, sequence (Q99607 whole entry): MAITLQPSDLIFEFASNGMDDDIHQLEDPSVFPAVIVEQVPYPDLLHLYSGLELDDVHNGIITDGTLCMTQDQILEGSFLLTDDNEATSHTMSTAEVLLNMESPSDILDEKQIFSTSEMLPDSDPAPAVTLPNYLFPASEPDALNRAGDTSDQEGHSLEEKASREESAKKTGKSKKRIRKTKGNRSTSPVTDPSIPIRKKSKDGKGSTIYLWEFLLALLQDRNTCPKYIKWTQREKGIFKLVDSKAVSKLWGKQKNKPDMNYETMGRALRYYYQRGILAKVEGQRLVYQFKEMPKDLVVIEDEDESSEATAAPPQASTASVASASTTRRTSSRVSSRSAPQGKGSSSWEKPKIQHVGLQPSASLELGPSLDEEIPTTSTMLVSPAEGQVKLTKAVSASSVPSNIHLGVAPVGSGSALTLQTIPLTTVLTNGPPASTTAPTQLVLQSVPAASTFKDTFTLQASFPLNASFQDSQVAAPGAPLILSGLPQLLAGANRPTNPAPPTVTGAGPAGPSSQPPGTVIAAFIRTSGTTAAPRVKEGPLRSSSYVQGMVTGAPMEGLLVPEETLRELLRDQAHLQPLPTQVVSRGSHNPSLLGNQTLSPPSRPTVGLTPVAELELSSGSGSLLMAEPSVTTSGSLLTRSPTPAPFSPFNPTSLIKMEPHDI
# Summary of the method: as §1
# ELK4 = target: T9, ELK4 (Homo sapiens, UniProt P28324-2 1-405); conditions: protein: recombinant; tags: N-terminal GST; dsDNA, one strand shown
# T9 sequence: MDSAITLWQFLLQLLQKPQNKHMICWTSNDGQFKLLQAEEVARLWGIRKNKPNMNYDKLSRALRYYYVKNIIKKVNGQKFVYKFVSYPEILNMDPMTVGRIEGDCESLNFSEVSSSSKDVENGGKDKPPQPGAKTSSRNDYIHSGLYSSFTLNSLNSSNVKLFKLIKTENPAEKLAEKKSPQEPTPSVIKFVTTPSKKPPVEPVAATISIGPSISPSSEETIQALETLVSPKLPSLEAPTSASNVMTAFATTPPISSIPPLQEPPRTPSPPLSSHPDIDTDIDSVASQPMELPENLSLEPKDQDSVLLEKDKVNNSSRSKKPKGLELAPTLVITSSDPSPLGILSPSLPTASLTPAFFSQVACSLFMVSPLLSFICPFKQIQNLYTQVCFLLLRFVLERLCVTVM
# Summary of the method: as §1
# ETV2 = target: T10, ETV2 (Homo sapiens, UniProt O00321 1-342); conditions: protein: recombinant; tags: N-terminal GST; dsDNA, one strand shown
# T10 sequence: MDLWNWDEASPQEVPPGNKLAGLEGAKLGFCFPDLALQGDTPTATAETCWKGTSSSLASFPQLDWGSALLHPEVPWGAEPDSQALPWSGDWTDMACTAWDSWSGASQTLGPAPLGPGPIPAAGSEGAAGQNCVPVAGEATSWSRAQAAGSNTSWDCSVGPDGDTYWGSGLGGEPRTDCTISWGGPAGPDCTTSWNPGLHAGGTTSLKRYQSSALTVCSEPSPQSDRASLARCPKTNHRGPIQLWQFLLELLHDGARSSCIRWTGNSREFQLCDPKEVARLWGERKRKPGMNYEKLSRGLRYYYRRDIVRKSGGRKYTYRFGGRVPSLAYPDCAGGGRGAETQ
# Summary of the method: as §1
# ELF3 = target: T11, ELF3 (Homo sapiens, UniProt P78545 1-371); conditions: protein: recombinant; tags: N-terminal GST; dsDNA, one strand shown
# T11 sequence: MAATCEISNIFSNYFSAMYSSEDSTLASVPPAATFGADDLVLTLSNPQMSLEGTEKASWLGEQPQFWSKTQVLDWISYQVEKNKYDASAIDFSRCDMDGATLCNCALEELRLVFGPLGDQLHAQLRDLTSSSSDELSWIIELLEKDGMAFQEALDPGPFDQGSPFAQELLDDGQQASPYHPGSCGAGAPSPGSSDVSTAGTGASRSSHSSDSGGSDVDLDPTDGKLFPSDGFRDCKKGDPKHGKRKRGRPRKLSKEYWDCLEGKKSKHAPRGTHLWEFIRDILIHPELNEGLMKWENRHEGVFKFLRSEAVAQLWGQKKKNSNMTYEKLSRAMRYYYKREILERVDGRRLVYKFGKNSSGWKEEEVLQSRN
# Summary of the method: as §1
# CRX = CRX (Homo sapiens, UniProt O43186 1-299); conditions: protein: recombinant; tags: N-terminal GST; dsDNA, one strand shown
# CRX, sequence (O43186 whole entry): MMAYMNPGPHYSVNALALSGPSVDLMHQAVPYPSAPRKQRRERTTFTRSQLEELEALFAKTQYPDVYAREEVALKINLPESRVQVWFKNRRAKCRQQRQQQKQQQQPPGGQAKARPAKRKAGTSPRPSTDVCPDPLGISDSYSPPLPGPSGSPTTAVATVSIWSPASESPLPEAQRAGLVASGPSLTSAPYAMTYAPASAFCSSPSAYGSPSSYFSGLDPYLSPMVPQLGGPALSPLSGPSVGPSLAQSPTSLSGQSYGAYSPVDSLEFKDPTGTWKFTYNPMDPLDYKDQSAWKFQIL
# Summary of the method: as §1
# ETV1 = ETV1 (Homo sapiens, UniProt P50549 1-477); conditions: protein: recombinant; tags: N-terminal GST; dsDNA, one strand shown
# ETV1, sequence (P50549 whole entry): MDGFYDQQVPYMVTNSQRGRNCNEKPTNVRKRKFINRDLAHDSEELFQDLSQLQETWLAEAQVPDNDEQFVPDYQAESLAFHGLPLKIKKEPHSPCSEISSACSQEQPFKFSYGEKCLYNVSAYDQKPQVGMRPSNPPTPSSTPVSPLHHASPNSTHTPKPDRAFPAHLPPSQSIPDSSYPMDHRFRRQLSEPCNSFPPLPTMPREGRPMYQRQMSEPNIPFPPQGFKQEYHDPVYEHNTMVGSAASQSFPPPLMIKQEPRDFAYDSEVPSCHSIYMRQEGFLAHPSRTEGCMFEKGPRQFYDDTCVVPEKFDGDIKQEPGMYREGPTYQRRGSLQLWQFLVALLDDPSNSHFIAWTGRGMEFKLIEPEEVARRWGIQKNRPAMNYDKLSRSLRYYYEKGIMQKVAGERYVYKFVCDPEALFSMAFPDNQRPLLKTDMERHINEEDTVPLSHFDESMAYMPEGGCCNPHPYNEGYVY
# Summary of the method: as §1
sequence,measurement,setting,value
CTAACT,binding signal,FLI1,"1.36 fold enrichment (6-mer frequency, TF over GST control)"
same,binding signal,ELK1,"1.35 fold enrichment (6-mer frequency, TF over GST control)"
same,binding signal,GABPA,"1.36 fold enrichment (6-mer frequency, TF over GST control)"
same,binding signal,ERG,"1.37 fold enrichment (6-mer frequency, TF over GST control)"
same,binding signal,ELF1,"1.37 fold enrichment (6-mer frequency, TF over GST control)"
same,binding signal,EHF,"1.25 fold enrichment (6-mer frequency, TF over GST control)"
same,binding signal,SPI1,"1.36 fold enrichment (6-mer frequency, TF over GST control)"
same,binding signal,SPIB,"1.35 fold enrichment (6-mer frequency, TF over GST control)"
same,binding signal,ELK3,"1.29 fold enrichment (6-mer frequency, TF over GST control)"
same,binding signal,FEV,"1.34 fold enrichment (6-mer frequency, TF over GST control)"
same,binding signal,ETV5,"1.34 fold enrichment (6-mer frequency, TF over GST control)"
same,binding signal,HSF1,"1.19 fold enrichment (6-mer frequency, TF over GST control)"
same,binding signal,SPIC,"1.31 fold enrichment (6-mer frequency, TF over GST control)"
same,binding signal,ELF4,"1.4 fold enrichment (6-mer frequency, TF over GST control)"
same,binding signal,ELK4,"1.36 fold enrichment (6-mer frequency, TF over GST control)"
same,binding signal,ETV2,"1.27 fold enrichment (6-mer frequency, TF over GST control)"
same,binding signal,ELF3,"1.21 fold enrichment (6-mer frequency, TF over GST control)"
same,binding signal,CRX,"1.21 fold enrichment (6-mer frequency, TF over GST control)"
same,binding signal,ETV1,"1.28 fold enrichment (6-mer frequency, TF over GST control)"
